This note sets out measurements from PubChem BioAssay (Tox21).

Values without a mark were called inactive. Records with an inconclusive call do not appear. Active and inactive are the calls of the source. Unless noted, the call rests on the fitted dose curve; in most records, active means well fitted curve in the direction sought with a large enough effect in the repeat runs; inconclusive means weak or mixed curves; inactive means no such curve, though single readings can be large; an effect the other way counts as inactive or inconclusive.

A short description of experiment [1]: A CellTox Green Cytotoxicity Assay to monitor cytotoxicity in HEK293 cells - 8 hour (AID 1224884). Further: nearly all actives have a fitted effect of over 35% in size. A digest of the protocol: (§1)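 Read-out: fluorescence of a cell-impermeant cyanine dye staining DNA of dead cells, proportional to cytotoxicity. HEK293, 600 cells/well with reagent, compound (23 nL DMSO) added after 5 h; reads at 0, 8, 16, 24, 32, 40 h.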
A short description of experiment [2]: qHTS RealTime-Glo MT Cell Viability Assay in HepG2 cells - 16 hour (AID 1224885). Further: nearly all actives have a fitted effect of over 50% in size. In outline: (§2)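 Viability was tracked continuously by NanoLuc luminescence from prosubstrate reduced by living HepG2 cells, at successive time points over 40 h of compound exposure. Cells with reagent were preincubated 5 h at 37 °C before compound addition.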
(qHTS replaces the single test concentration by a dilution series.)

The nature of experiment [3]: qHTS RealTime-Glo MT Cell Viability Assay in HEK293 cells - 24 hour (AID 1224886). Further: top concentration of the series differs between compounds; nearly all actives have a fitted effect of over 50% in size. A digest of the protocol:
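Viability tracked continuously by luminescence as live cells reduce a prosubstrate for NanoLuc; HEK293 cells preincubated 5 h, compound-treated at 37 C, and read at 0, 8, 16, 24, 32 and 40 h.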

Experiment [4] can be described thus: qHTS RealTime-Glo MT Cell Viability Assay in HEK293 cells - 8 hour (AID 1224887). Further: top concentration of the series differs between compounds; nearly all actives have a fitted effect of over 50% in size. In outline:
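Luminescence readout at each listed time point; HEK293, 600 cells/well, RealTime-Glo MT reagent added with cells; compounds pinned (23 nL in DMSO) after 5 h at 37 C; continuous culture at 37 C.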

The nature of experiment [5]: A CellTox Green Cytotoxicity Assay to monitor cytotoxicity in HEK293 cells - 16 hour (AID 1224888). Further: nearly all actives have a fitted effect of over 35% in size. A digest of the protocol: as §1
The nature of experiment [6]: qHTS RealTime-Glo MT Cell Viability Assay in HepG2 cells - 0 hour (AID 1224889). Further: nearly all actives have a fitted effect of over 50% in size. A digest of the protocol: as §2
Experiment [7] is described as follows: A CellTox Green Cytotoxicity Assay to monitor cytotoxicity in HepG2 cells - 8 hour (AID 1224890). Further: nearly all actives have a fitted effect of over 45% in size. A digest of the protocol:
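HepG2, 600 cells/well premixed w/ CellTox Green; 5 h settle, 37 C/5% CO2; pintool cpd add (DMSO); 37 C, 40 h; fluorescence read at 0, 8, 16, 24, 32, 40 h.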

Experiment [8] can be described thus: qHTS assay to identify small molecule antagonists of the estrogen receptor alpha (ER-alpha) signaling pathway using the BG1 cell line in the presence of 0.1 nM 17-beta-estradiol - cell viability counter screen (AID 1259241). Further: nearly all actives have a fitted effect of over 40% in size. In outline:
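The cell line endogenously expresses full-length ER-alpha and carries four EREs driving luciferase. Cells are cultured 5 days hormone-free, treated 22 hr with compounds and 0.1 nM estradiol, then viability is read by fluorescence.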

Experiment [9] can be described thus: qHTS assay to identify small molecule antagonists of the androgen receptor (AR) signaling pathway using the MDA cell line in the presence of 0.5 nM R1881 - cell viability counter screen (AID 1259242). Further: nearly all actives have a fitted effect of over 45% in size. In outline:
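Live-cell protease fluorescence, CellTiter-Fluor, 30 min at 37C. Cells: MDA-kb2, 3,000/well, preincubated 5 hr. Compounds plus 0.5 nM R1881 final, 16 hr, 37C, 0% CO2.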

The target of experiment [10] is Androgen receptor (Homo sapiens) (UniProt P10275). As to the kind of experiment: qHTS assay to identify small molecule antagonists of the androgen receptor (AR) signaling pathway using the MDA cell line in the presence of 0.5 nM R1881 (AID 1259243). Further: nearly all actives have a fitted effect of over 50% in size. In outline: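 MDA-kb2, MMTV-luc (AR/GR elements); 3,000 cells/well; cpd + 0.5 nM R1881 final; 16 hr 37C, 0% CO2; ONE-Glo 30 min RT; luminescence.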
Sequence of Androgen receptor (Homo sapiens) (P10275 whole entry, looked up): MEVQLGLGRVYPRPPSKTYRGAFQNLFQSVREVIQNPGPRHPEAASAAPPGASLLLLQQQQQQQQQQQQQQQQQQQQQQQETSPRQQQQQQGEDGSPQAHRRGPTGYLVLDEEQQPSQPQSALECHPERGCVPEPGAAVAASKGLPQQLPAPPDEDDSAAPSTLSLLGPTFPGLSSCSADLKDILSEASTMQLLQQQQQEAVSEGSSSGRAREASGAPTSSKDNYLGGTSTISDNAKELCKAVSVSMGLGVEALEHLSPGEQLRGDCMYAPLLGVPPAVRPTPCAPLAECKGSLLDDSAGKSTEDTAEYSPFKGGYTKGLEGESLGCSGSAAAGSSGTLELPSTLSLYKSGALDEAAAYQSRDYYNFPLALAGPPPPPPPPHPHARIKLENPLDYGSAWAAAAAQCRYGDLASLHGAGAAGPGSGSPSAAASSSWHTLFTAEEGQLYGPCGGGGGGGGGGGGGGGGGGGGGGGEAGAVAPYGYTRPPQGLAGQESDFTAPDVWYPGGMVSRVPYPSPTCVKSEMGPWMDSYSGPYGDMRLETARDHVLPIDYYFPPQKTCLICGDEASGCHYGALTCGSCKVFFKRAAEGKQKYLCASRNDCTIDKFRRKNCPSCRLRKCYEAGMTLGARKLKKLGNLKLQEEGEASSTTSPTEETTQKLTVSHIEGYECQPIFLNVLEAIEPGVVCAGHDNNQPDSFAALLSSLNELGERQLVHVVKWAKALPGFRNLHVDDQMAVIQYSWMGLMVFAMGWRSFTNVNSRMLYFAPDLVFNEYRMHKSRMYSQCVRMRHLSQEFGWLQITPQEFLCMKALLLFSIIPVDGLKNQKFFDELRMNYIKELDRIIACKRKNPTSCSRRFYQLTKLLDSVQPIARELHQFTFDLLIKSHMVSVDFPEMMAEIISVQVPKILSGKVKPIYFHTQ

Experiment [11] addresses Estrogen receptor (Homo sapiens) (UniProt P03372). As to the kind of experiment: qHTS assay to identify small molecule antagonists of the estrogen receptor alpha (ER-alpha) signaling pathway using the BG1 cell line in the presence of 0.1 nM 17-beta-estradiol (AID 1259244). Further: nearly all actives have a fitted effect of over 50% in size. A digest of the protocol: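 Luminescence after ONE-Glo (30 min, room temperature) measured ERE-luciferase activity in VM7Luc4E2 cells treated 22 h with compound and 0.1 nM final 17beta-estradiol as stimulator.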

Experiment [12] can be described thus: qHTS assay to identify small molecule HDAC inhibitors (AID 1259364).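 Further: wild-type HCT-116 cells with endogenous class I/II HDAC activity; top concentration of the series differs between compounds; nearly all actives have a fitted effect of over 45% in size.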 In outline: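 HCT-116 (wild type), 1,500 cells/well, overnight; compound 2 hr 37C 5% CO2; HDAC-Glo I/II reagent 30 min RT; luminescence readout.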
The nature of experiment [13]: qHTS assay to identify small molecule HDAC inhibitors - cell viability counter screen (AID 1259365). In outline: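 Viability readout: CellTiter-Glo luminescence. Wild-type HCT-116 cells, 2hr compound treatment following overnight attachment at 37 C.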
The nature of experiment [14]: qHTS assay to identify small molecule agonists of the sonic hedgehog signaling (Shh) pathway - cell viability counter screen (AID 1259366). Further: nearly all actives have a fitted effect of over 50% in size. Further: potency means the concentration at half of the fitted maximal effect. A digest of the protocol: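 Viability measured fluorometrically (CellTiter-Fluor, 1hr, 37C) in 3T3 Gli1-Luc reporter cells after 23hr compound exposure within a 24hr incubation at 37C/5% CO2.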
Experiment [15] can be described thus: qHTS assay to identify small molecule antagonists of the sonic hedgehog signaling (Shh) pathway - cell viability counter screen (AID 1259367). Further: nearly all actives have a fitted effect of over 55% in size. Further: potency means the concentration at half of the fitted maximal effect. A digest of the protocol:
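Viability was read by CellTiter-Fluor fluorescence in the same wells, reagent added 23 hr into compound treatment and incubated 1 hr at 37C. The 3T3 Gli1-Luc reporter cells (2,000/well) received conditioned medium after compound and ran 24 hr.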

Experiment [16] is described as follows: qHTS assay to identify small molecule agonists of the sonic hedgehog signaling (Shh) pathway (AID 1259368; calls by dose curve;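 further: NIH/3T3-derived 3T3Gli1-Luc cells carrying a stable Gli1-driven firefly luciferase reporter; series mostly up to about 92 µM; nearly all actives have a fitted effect of over 15% in size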). A digest of the protocol: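 Read-out: firefly luciferase luminescence from a Gli1 response element reporter stably integrated in NIH/3T3-derived 3T3Gli1-Luc cells, measured 30 min at room temperature after reagent addition. Compound exposure lasted 24 hr at 37 C, 5% CO2.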

The nature of experiment [17]: qHTS assay to identify small molecule antagonists of the sonic hedgehog signaling (Shh) pathway (AID 1259369; calls by dose curve; further: nearly all actives have a fitted effect of over 45% in size; further: potency means the concentration at half of the fitted maximal effect). In outline: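 Luminescence readout: firefly Luc under Gli1 response element in 3T3Gli1-Luc cells (NIH/3T3 clone). Antagonist mode, stimulation by conditioned medium; compound exposure 24hr at 37 C, 5% CO2.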
For experiment [18], the target named is Estrogen receptor beta (Homo sapiens) (UniProt Q92731). As to the kind of experiment: qHTS assay to identify small molecule antagonists of the estrogen receptor beta (ER-beta) signaling pathway (AID 1259378; active means well fitted inhibition curve with a large enough effect in the signal ratio in the repeat runs, not every such curve was filed as active; the % refers to the signal ratio). In outline: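 Antagonist mode: compounds added to beta-lactamase reporter HEK293T ER-beta-UAS cells stimulated with E2 (1nM final), 16 hr at 37C. LiveBLAzer B/G FRET substrate, 2 hours room temperature, fluorescence read-out.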
Sequence of Estrogen receptor beta (Homo sapiens) (Q92731 whole entry, looked up): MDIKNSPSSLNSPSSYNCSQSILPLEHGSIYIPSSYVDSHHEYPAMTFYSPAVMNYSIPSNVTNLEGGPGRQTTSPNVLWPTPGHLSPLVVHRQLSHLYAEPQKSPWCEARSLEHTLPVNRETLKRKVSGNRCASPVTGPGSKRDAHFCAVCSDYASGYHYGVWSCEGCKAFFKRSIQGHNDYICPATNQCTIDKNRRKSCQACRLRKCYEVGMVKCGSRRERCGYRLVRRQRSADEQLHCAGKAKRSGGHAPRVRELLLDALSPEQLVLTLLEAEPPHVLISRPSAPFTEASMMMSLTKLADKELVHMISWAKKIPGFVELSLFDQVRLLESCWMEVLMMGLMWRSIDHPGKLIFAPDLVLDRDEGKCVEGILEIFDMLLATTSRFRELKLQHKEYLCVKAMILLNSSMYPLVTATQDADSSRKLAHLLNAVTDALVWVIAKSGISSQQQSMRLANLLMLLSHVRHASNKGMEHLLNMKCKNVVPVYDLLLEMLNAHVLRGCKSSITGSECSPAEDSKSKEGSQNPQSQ

Experiment [19] shares this target. Nature of the experiment: qHTS assay to identify small molecule agonists of the estrogen receptor beta (ER-beta) signaling pathway (AID 1259377; active means well fitted activation curve with a large enough effect in the signal ratio in the repeat runs, not every such curve was filed as active; the % refers to the signal ratio). A digest of the protocol: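 A UAS-controlled beta-lactamase reporter in ER-beta-UAS-bla HEK293T cells reports receptor activation. Compounds act for 16 hr at 37C in 2% charcoal-stripped serum, and a FRET substrate is read by fluorescence after 2 hours.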

Sequence of Estrogen receptor (Homo sapiens) (P03372 whole entry, looked up): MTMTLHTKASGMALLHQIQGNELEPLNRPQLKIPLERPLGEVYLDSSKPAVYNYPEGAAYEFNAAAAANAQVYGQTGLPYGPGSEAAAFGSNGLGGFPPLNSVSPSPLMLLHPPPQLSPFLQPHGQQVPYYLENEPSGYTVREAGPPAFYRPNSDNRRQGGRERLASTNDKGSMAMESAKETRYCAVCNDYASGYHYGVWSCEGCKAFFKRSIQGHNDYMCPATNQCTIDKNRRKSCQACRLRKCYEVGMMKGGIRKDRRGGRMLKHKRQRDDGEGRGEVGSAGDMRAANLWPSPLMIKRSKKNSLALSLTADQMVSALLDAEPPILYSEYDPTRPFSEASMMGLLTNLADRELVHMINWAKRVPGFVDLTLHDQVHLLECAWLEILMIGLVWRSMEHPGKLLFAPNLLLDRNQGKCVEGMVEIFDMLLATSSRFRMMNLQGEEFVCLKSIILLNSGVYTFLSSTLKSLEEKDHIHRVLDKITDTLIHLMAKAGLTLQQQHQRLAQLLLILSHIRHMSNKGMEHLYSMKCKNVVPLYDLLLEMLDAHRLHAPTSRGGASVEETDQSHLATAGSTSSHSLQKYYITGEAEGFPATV

For `CCC1(C)C(=O)N(Cl)C(=O)N1Cl` (stereo not drawn), the Potency entry in [1], in [2], in [3], in experiment [4], in [5] and in experiment [6] was “inactive” throughout. Further, the Potency result in experiment [7], in [8], in [9], in [10], in [11] and in [12] was “inactive” in each case. Also, the Potency result in experiment [13], in experiment [14], in experiment [15], in experiment [16], in experiment [17] and in [18] was “inactive” each time.
With `ClC(c1ccccc1)(c1ccccc1)c1ccccc1`, the Potency result in [1], in experiment [2], in experiment [3], in [4], in [5] and in [6] was “inactive” in each case. The Potency result in experiment [7], in experiment [8], in [9], in experiment [12], in experiment [13] and in experiment [14] was “inactive” in each case. The Potency entry in experiment [15], in [16] and in [17] was “inactive” each time.
On to `CC1CCC(C(C)(C)O)CC1` (stereo not drawn), for which the Potency entry in experiment [1], in experiment [2], in experiment [3], in experiment [4], in experiment [5] and in [6] was “inactive” in each case. For the same molecule, the Potency entry in experiment [7], in experiment [8], in experiment [9], in experiment [10], in [12] and in experiment [13] was “inactive” throughout. Also, the Potency entry in [14], in [15] and in [16] was “inactive” each time.
On to `C=Cc1ccc(O)c(OC)c1`, for which the Potency result in [1], in [2], in experiment [3], in experiment [4], in experiment [5] and in [6] was “inactive” in each case. Besides, the Potency entry in experiment [7], in experiment [8], in experiment [9], in experiment [12], in experiment [13] and in experiment [16] was “inactive” each time. The Potency entry in [18] was “inactive”. Besides, the Potency in experiment [14] was 54.5 µM (active); in experiment [15] it was 27.3 µM (active); in experiment [17], 13.7 µM (active).
With `O=C(c1ccccc1)c1ccc(Cl)cc1`, the Potency result in [1], in experiment [2], in experiment [3], in experiment [4], in [5] and in [6] was “inactive” in each case. The Potency entry in experiment [7], in experiment [8], in experiment [9], in experiment [11], in experiment [12] and in [13] was “inactive” in each case. In addition, the Potency entry in experiment [16] is “inactive”.
Turning to `Cc1ccc(C=O)cc1`, the Potency entry in experiment [1], in [2], in experiment [3], in experiment [4], in [5] and in experiment [6] was “inactive” throughout. The Potency result in experiment [7], in experiment [8], in [9], in [12], in experiment [13] and in experiment [14] was “inactive” in each case. The Potency entry in experiment [15], in [16], in [17] and in [18] was “inactive” throughout. Also, the call in [19] was inactive.
`CCCCCCCCc1ccc(Nc2ccc(CCCCCCCC)cc2)cc1`: the Potency result in experiment [1], in experiment [2], in [3], in experiment [4], in experiment [5] and in experiment [6] was “inactive” each time. Moreover, the Potency entry in experiment [7], in experiment [8], in experiment [9], in [10], in experiment [11] and in experiment [12] was “inactive” each time. Further, the Potency entry in [13], in experiment [14], in experiment [15], in experiment [16], in experiment [17] and in [18] was “inactive” in each case. Further, in experiment [19], the call was inactive.
